Only some compounds are listed: those with a hit (about 2.8% of all), similar ones and a draw of the others.
KDM5B inhibitor = Primary screen for KDM5B Histone Demethylases FDH-coupled qHTS; Lysine-specific demethylase 5B (Homo sapiens), Q9UGL1; 220,000 tested, 2.6% active; Potency, µM (titrated, usually from 57.7 µM), actives largely listed as inhibitors; KDM5B demethylase, FDH-coupled NADH fluorescence (FDH is formaldehyde dehydrogenase); AID 1347165, 2019; active = well fitted inhibition curve with a large enough effect; inconclusive = small, poorly fitted or top-dose-only effect; inactive = no such curve, though single readings can be large or run the other way; note: potency is the fitted concentration of half-maximal effect; 0% is about no effect; nearly all actives have a fitted effect of over 70% in size
Target sequence (Q9UGL1 whole entry, looked up): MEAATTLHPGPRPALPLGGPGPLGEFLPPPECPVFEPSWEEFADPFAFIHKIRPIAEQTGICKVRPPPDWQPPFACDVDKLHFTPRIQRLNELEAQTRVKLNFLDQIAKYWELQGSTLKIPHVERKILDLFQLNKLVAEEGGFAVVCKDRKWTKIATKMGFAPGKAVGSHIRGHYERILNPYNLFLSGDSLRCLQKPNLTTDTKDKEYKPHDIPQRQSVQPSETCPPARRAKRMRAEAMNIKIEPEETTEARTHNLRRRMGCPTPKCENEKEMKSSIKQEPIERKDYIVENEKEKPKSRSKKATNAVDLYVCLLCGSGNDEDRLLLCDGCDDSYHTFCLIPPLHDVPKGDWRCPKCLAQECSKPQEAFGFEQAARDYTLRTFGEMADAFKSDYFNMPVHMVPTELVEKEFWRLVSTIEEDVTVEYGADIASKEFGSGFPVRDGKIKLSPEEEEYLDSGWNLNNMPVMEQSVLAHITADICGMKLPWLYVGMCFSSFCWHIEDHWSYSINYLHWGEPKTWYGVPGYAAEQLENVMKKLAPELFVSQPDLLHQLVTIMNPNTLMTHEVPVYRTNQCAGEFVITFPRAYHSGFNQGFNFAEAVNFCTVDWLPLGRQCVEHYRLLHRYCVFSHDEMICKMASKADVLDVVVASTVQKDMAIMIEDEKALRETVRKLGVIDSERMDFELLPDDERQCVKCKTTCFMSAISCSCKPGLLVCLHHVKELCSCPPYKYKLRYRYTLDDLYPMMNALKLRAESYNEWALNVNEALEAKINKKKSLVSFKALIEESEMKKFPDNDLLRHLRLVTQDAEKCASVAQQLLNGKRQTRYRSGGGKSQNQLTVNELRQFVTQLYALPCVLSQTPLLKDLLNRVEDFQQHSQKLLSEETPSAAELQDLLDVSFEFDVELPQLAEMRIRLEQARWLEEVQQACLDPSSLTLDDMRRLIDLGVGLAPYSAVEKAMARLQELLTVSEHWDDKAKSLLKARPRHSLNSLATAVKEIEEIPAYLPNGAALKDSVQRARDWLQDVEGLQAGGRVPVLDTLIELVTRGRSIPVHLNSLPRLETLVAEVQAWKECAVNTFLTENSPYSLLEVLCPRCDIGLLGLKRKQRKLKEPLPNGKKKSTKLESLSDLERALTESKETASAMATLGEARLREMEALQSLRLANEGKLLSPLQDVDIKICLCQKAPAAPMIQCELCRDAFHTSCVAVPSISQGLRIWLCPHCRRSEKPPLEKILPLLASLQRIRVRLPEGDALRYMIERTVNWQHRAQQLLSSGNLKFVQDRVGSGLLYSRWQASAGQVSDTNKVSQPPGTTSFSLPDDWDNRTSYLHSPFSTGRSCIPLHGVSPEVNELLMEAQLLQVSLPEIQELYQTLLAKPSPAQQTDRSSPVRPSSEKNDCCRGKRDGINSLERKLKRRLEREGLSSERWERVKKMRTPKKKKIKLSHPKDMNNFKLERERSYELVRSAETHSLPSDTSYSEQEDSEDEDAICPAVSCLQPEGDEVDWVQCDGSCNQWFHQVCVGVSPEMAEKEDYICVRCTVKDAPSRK
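qHTS format, multiple compound concentrations. Buffer 50 mM HEPES pH 7.5/0.01% Tween-20; 200 nM KDM5BΔAP final; 10 min compound preincubation; substrate-mix levels 12.5 µM peptide, 25 µM α-KG, 0.25 mM NAD⁺; 30 min RT; ΔRFU.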
IP6K1 inh = Primary qHTS assay for small molecule inhibitors of Inositol hexaphosphate kinase 1 (IP6K1); IP6K1 kinase, ADP-Glo luminescence, 2 h; hits give low values; activity change, % (series mostly up to about 58 µM); 140,000 tested, 0.81% active; in the data active = activity change below about -25%; note: % is set by controls: 0 for no effect and ±100 for the full control effect
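ADP-Glo luminescence measures ADP made by human IP6K1 during a 2 h RT reaction with ATP/IP6 (mix at 1.3 mM/130 uM); top library doses 57.5 and 19.1 uM final.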
Active calls of the source: *; i = inactive; u = inconclusive; x = not tested or not shown.

SMILES | KDM5B inhibitor | IP6K1 inh
COc1ccc(CN(Cc2ccco2)c2cnc(S(C)(=O)=O)nc2C(=O)Nc2ccc(C)c(C)c2)cc1 | i | 24
COc1ccc(-c2cc(C(=O)NCc3cc(C)on3)c3c(c2)N(C)CCO3)cn1 | 35µM* | -17
Cc1onc(-c2ccccc2Cl)c1-c1nc(C2CCOC2)no1 (centres undefined) | i | 0
c1csc(-c2ccnc(N[C@H]3CO[C@H]4[C@@H]3OC[C@@H]4NCC3CCCCC3)n2)c1 | 40µM* | 6
O=C(Nc1ccc(F)cc1)c1ccc2oc(-c3cccnc3Cl)nc2c1 | x | 23
COc1ccc(CN2C(=O)CO[C@H]3CN(c4nccc(C)n4)C[C@H]32)cc1 | 35µM* | 0
N#Cc1ccc(OC(=O)c2cc(-c3ccc(Cl)cc3)on2)cc1 | i | 2
O=C(Nc1ccc(Cl)cc1Cl)c1cccn2nccc12 | 32µM* | -8
CCc1cnc(N2CCC(COc3ccc4c(cnn4CCC(=O)O)c3)CC2)nc1 | 40µM* | -2
COc1cccc(C(=O)N2CCCC(Cc3nc(C4CCOCC4)no3)C2)c1 (centres undefined) | i | 0
Cc1ccc(OCc2nc(C3CCN(C(=O)NCc4ccccc4)C3)no2)cc1 (centres undefined) | x | -1
Cc1ccc(C#N)c(NCc2cccnc2Oc2cccc(C(F)(F)F)c2)n1 | 25µM* | -2
CN1CCN(c2ccc3ncc(Nc4ccc5c(c4)OCCO5)n3n2)CC1 | i | 7
CC(NC(=O)c1ccc2c(c1)OCO2)C(=O)N1CCN(c2ccccn2)CC1 (centres undefined) | 32µM* | 17
CN1Cc2c(cc(N3CCOCC3)nc2-c2cccc(N[S+](C)(=O)[O-])c2)C1=O | 35µM* | 20
Cc1nn(-c2ccccc2)c(OC(=O)c2ccccc2Br)c1S(=O)(=O)c1ccccc1 | u | -23
COc1ccc(Cl)cc1C(=O)N1CCc2nc3cc(-c4ccccc4)[nH]n3c(=O)c2C1 | 25µM* | 0
COc1cc(/C=C2\NC(=O)NC2=O)cc(I)c1OCc1ccc(F)cc1 | i | x
O=C(NCCCN1CCCc2ccccc21)c1cccnc1N1CC2CC(C1)[C@H]1CCCC(=O)N1C2 (some centres undefined) | 28µM* | 15
O=C(NCCc1ccc(Cl)cc1)C1CCCN1C(=O)c1cccc(-c2ccccn2)c1 (centres undefined) | x | -5
O=C(NCCc1cnc[nH]1)c1ccc2nc(-c3ccc(F)cc3)cn2c1 | 32µM* | 10
CCCc1noc(-c2ccn3c(CNC(=O)c4ccccc4OC)nnc3c2)n1 | 3.2µM* | 29
Cc1ccc(S(=O)(=O)OCCCCOS(=O)(=O)c2ccc(C)cc2)cc1 | i | x
COc1nccnc1NC1CCN(C(=O)c2ccccc2C)CC1 | 28µM* | -4
O=C(NCCc1ccc(F)cc1)C1CCN(C(=O)c2ccc(-c3cccs3)cc2)CC1 | x | -13
SMILES | KDM5B inhibitor | IP6K1 inh
Cc1ccc(-n2nc(C)c([C@@H]3C=C[C@@H](NCc4ccc(N(C)C)cc4)C3)c2C)cc1Cl | 40µM* | 14
Cc1nc2c(NC3CCN(C(=O)c4cccn4C)CC3)cccn2n1 | 32µM* | 12
N#Cc1cccc(-c2cn3c(n2)N(C(=O)CC2CCNCC2)CCC3)c1 | u | 12
COCC(=O)NC1CCCN(c2ccc3nnc(-c4ccccc4)n3n2)C1 (centres undefined) | x | 1
COc1ccc(F)cc1-c1ccc(C=O)cc1 | 50µM* | -14
COCCN(C)C(=O)c1ccc2c(c1)C1(CCN(C)C1)CN2CC1CC1 (centres undefined) | u | 37
Cc1noc2c(-c3cccnc3NCCN3CCOCC3)cc(-c3ccccc3)nc12 | 35µM* | -15
COc1ncccc1CNC(=O)Nc1ccc(Br)c(C)c1 | i | x
O=C(NCc1ccccn1)c1ccc(C(F)(F)F)cc1 | i | x
O=C(CCc1ccccc1)N(Cc1cccnc1)c1nc2ccc(F)cc2s1 | i | -15
CN1CCN(c2ccc3ncc(Nc4ccc(OC(F)(F)F)cc4)n3n2)CC1 | 32µM* | -12
Cc1cccc(NC(=O)CSc2cn(CC(=O)N3CCOCC3)c3ccccc23)c1 | i | 18
Cn1nccc1-c1cccc(CCOc2cnc3c(ccn3CC(=O)O)c2)c1 | u | -3
CCCNc1c(NC(=O)c2ccc(Cl)cc2)c(=O)oc2ccccc12 | i | x
Cc1c(Cl)cccc1NC(=O)NCC1CCN(CCc2ccccc2)C1 (centres undefined) | i | x
CC(O)(C(=O)O)C1CCC2(C)C1CCC1(C)C2CCC2C3(C)CCC(O)C(C)(COC4OC(CO)C(O)C(O)C4O)C3CCC21C (centres undefined) | x | 21
COc1nccnc1NC1CCN(C(=O)Cc2c(C)noc2C)CC1 | 32µM* | -6
Cc1nc2scc(CC(=O)NCCC(C)C)n2c(=O)c1-c1cc(C)n(-c2ccccc2F)n1 | u | 6
COc1ccc(OC)c(CN2CCNc3cnc(Nc4cccnc4)cc3C2)c1 | 25µM* | 13
C=CCOc1c(OC)ccc2c1CN(CC=C)C(=O)CCN2C[C@@H](O)COCc1ccccc1 | x | -7
COCc1ccc2c(c1)c(OC(C)(C)C(=O)NCCN(C)C)nn2Cc1ccccc1 | 32µM* | 8
CC(C)c1nc(N2CCCCCC2)ncc1C(=O)O | 28µM* | 3
Cc1cc(C)n2ncc(C(=O)N3CCC(c4[nH]ncc4-c4ccccc4)CC3)c2n1 | u | 16
COc1ccc(-c2cc(=O)n3[nH]c(C(F)(F)F)nc3n2)cc1 | i | x
Cc1ccc(-c2ccccc2CN2CCN(C(=O)c3ccccc3C)CC2)cc1Cl | x | -7
SMILES | KDM5B inhibitor | IP6K1 inh
CN(CC(=O)N[C@H]1[C@H]2CCO[C@H]2[C@@H]1N(C)C)Cc1ccc(F)cc1 | i | 23
CCc1noc(CN(CC)C(=O)c2cc(-c3ccccc3)nn2C)n1 | i | 0
CC(=O)c1cc(F)ccc1Oc1nc(C)nc2sc3c(c12)CCC3 | i | x
COCCN1Cc2ccc(NCC(C)C)nc2C(C)(C(=O)NC2CC2)C1 (centres undefined) | 32µM* | 21
Cc1cn2nc(C(=O)NCc3ccccc3F)cc2c(N2CCSCC2)n1 | u | -4
Cc1cccc(-c2cccc(CN3CCC(NC(=O)c4ccccc4Cl)CC3)c2)c1 | x | -4
O=C1CC(c2noc(-c3ccc(-c4ccccc4)cc3)n2)CN1c1ccc(F)cc1 (centres undefined) | 32µM* | -11
O=C(Nc1ccc2nc(N3CCN(C4CCCCC4)CC3)cc(C(=O)O)c2c1)c1ccc(Cl)cc1 | i | x
O=C(Nc1ccc(Cl)cc1Cl)N1CCc2[nH]c3ccc(F)cc3c2C1 | 32µM* | -8
COc1ccc(-c2cnc3n[nH]c(-c4ccc(F)cc4C)c3n2)cc1 | u | 22
CCOc1ccccc1C(=O)NCc1nnc2ccc(-c3ccc(C)cc3)nn12 | u | -15
CCn1nccc1C(=O)N1CCCC2(C1)Nc1cccnc1NC2=NCc1ccccc1 (centres undefined) | u | 15
COc1ccc(C(=O)N2CCC(Cc3nncn3-c3ccccc3)C2)cc1F (centres undefined) | x | 7
CCc1noc(-c2ccn3c(CNC(=O)CCc4cccc(OC)c4)nnc3c2)n1 | 28µM* | 7
CC(=O)N1CCC2(CC1)CN(C(=O)c1ccnc(N)c1)Cc1ccccc1O2 | u | 12
c1ccc(-c2nc3ccncc3[nH]2)cc1 | u | 0
COc1ccc(-c2noc([C@@H](C)NC(=O)c3nc4ccccc4[nH]3)c2C(=O)O)cc1 | 28µM* | 1
